The results in this text go back to PubChem BioAssay (Tox21).

A short description of assay [1]: qHTS RealTime-Glo MT Cell Viability Assay in HEK293 cells - 0 hour (AID 1224880). Note: top concentration of the series differs between compounds; nearly all actives have a fitted effect of over 45% in size. The essentials: (§1)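 Kinetic, non-lysing viability readout. Seed HEK293 (600/well) with reagent, incubate 5 h at 37 C/5% CO2, pin 23 nL compound in DMSO, incubate at 37 C, read luminescence at 0, 8, 16, 24, 32, 40 h.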
A general note: qHTS replaces the single test concentration by a dilution series.

Assay [2] in a line: A CellTox Green Cytotoxicity Assay to monitor cytotoxicity in HepG2 cells - 0 hour (AID 1224882). Note: nearly all actives have a fitted effect of over 35% in size. A digest of the protocol:
(§2)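 Cytotoxicity was tracked as dead-cell DNA fluorescence in HepG2 cells treated with test compounds at 37 C; each time-point value comes from one kinetic series spanning 0, 8, 16, 24, 32 and 40 h.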

Assay [3] can be described thus: A CellTox Green Cytotoxicity Assay to monitor cytotoxicity in HepG2 cells - 32 hour (AID 1224883). Note: nearly all actives have a fitted effect of over 50% in size. A digest of the protocol:
as §2

Assay [4] is described as follows: A CellTox Green Cytotoxicity Assay to monitor cytotoxicity in HEK293 cells - 8 hour (AID 1224884). Note: nearly all actives have a fitted effect of over 35% in size. The essentials:
(§3)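 Real-time, in one plate: 600 HEK293 cells/well with dead-cell DNA dye, pinned compound after 5 h, 37 C incubation over 40 h; viable cells give no appreciable fluorescence.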

A short description of assay [5]: qHTS RealTime-Glo MT Cell Viability Assay in HepG2 cells - 16 hour (AID 1224885). Note: nearly all actives have a fitted effect of over 50% in size. The essentials:
(§4)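 HepG2 suspension premixed with RealTime-Glo reagents is plated at 600 cells per well and left 5 h at 37 C/5% CO2. Compounds in DMSO then go in, and bioluminescence reflecting viable cell number is recorded over 40 h.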

The nature of assay [6]: qHTS RealTime-Glo MT Cell Viability Assay in HEK293 cells - 24 hour (AID 1224886). Note: top concentration of the series differs between compounds; nearly all actives have a fitted effect of over 50% in size. A digest of the protocol: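 Reads taken at 0, 8, 16, 24, 32 and 40 h from the same wells. HEK293 cells (600/well) carried RealTime-Glo reagents from seeding, with compound added after a 5 h settle at 37 C.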
Assay [7] can be described thus: qHTS RealTime-Glo MT Cell Viability Assay in HEK293 cells - 8 hour (AID 1224887). Note: top concentration of the series differs between compounds; nearly all actives have a fitted effect of over 50% in size. The essentials: as §1
Assay [8] can be described thus: A CellTox Green Cytotoxicity Assay to monitor cytotoxicity in HEK293 cells - 16 hour (AID 1224888). Note: nearly all actives have a fitted effect of over 35% in size. A digest of the protocol: as §3
Assay [9] in a line: qHTS RealTime-Glo MT Cell Viability Assay in HepG2 cells - 0 hour (AID 1224889). Note: nearly all actives have a fitted effect of over 50% in size. The essentials:
as §4

The nature of assay [10]: A CellTox Green Cytotoxicity Assay to monitor cytotoxicity in HepG2 cells - 8 hour (AID 1224890). Note: nearly all actives have a fitted effect of over 45% in size. A digest of the protocol: as §2
Assay [11] in a line: qHTS assay to identify small molecule antagonists of the estrogen receptor alpha (ER-alpha) signaling pathway using the BG1 cell line in the presence of 0.1 nM 17-beta-estradiol - cell viability counter screen (AID 1259241). Note: nearly all actives have a fitted effect of over 40% in size. The essentials:
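Following 5 days in phenol red-free medium with charcoal-stripped serum, VM7Luc4E2 cells received test compounds alongside 0.1 nM 17beta-estradiol (final) at 37C for 22 hr. Live cells were then quantified via protease-substrate fluorescence.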

The nature of assay [12]: qHTS assay to identify small molecule antagonists of the androgen receptor (AR) signaling pathway using the MDA cell line in the presence of 0.5 nM R1881 - cell viability counter screen (AID 1259242). Note: nearly all actives have a fitted effect of over 45% in size. A digest of the protocol: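 Cells seeded at 3,000/well and allowed 5 hr at 37C, 0% CO2 before compound transfer and R1881 (0.5 nM final) addition; 16 hr later, live-cell protease fluorescence indicated cytotoxicity.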

In assay [13] the target is Androgen receptor (Homo sapiens) (UniProt P10275). The assay can be described thus: qHTS assay to identify small molecule antagonists of the androgen receptor (AR) signaling pathway using the MDA cell line in the presence of 0.5 nM R1881 (AID 1259243). Note: nearly all actives have a fitted effect of over 50% in size. A digest of the protocol:
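Luminescence from an AR/GR-responsive MMTV-luciferase construct in MDA-kb2 breast carcinoma cells, read 30 min after ONE-Glo, following 16 hr co-treatment with compounds and 0.5 nM R1881.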

Assay [14] is described as follows: qHTS assay to identify small molecule agonists of the sonic hedgehog signaling (Shh) pathway - cell viability counter screen (AID 1259366). Note: nearly all actives have a fitted effect of over 50% in size. The essentials: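 Compounds in DMSO were pin-transferred onto 3T3 Gli1-Luc cells that had settled 4hr; plates then stood 24hr at 37C and 5% CO2. One hour before the end, CellTiter-Fluor was added and fluorescence recorded.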

The nature of assay [15]: qHTS assay to identify small molecule antagonists of the sonic hedgehog signaling (Shh) pathway - cell viability counter screen (AID 1259367). Note: nearly all actives have a fitted effect of over 55% in size. The essentials: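 Conditioned medium drove Shh signaling in 3T3 Gli1-Luc cells exposed to compounds at 37C and 5% CO2. Viability was determined from CellTiter-Fluor fluorescence, with reagent incubated 1 hr after 23 hr of treatment.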

Assay [16] can be described thus: A CellTox Green Cytotoxicity Assay to monitor cytotoxicity in HEK293 cells - 32 hour (AID 1224881). Note: nearly all actives have a fitted effect of over 40% in size. A digest of the protocol: as §3
For assay [17], the target named is Estrogen receptor (Homo sapiens) (UniProt P03372). The assay can be described thus: qHTS assay to identify small molecule antagonists of the estrogen receptor alpha (ER-alpha) signaling pathway using the BG1 cell line in the presence of 0.1 nM 17-beta-estradiol (AID 1259244). Note: nearly all actives have a fitted effect of over 50% in size. A digest of the protocol:
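Luciferase signal from VM7Luc4E2 ERE-reporter cells, co-dosed with test compound and 0.1 nM final 17beta-estradiol for 22 h, read with ONE-Glo.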

Assay [18] can be described thus: qHTS assay to identify small molecule phospholipidosis (PLD) inducers (AID 1259344; active = well fitted curve in the direction sought with a large enough effect; an effect the other way counts as inactive or inconclusive). A digest of the protocol:
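After 4 h attachment on collagen I, HepG2 cells were dosed with compound alongside LipidTOX Red, kept 24 h at 37 C, fixed, and imaged for lamellar phospholipid pits.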

A short description of assay [19]: qHTS assay to identify small molecule HDAC inhibitors (AID 1259364). Note: potency is the fitted concentration of half-maximal effect.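 Note: wild-type HCT-116 cells with endogenous class I/II HDAC activity; nearly all actives have a fitted effect of over 45% in size.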 The essentials: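 HCT-116 wt cells, 1,500/well, overnight attach. Compounds (DMSO) 2 h, 37 °C. HDAC-Glo I/II, 30 min RT. Luminescence.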
The nature of assay [20]: qHTS assay to identify small molecule HDAC inhibitors - cell viability counter screen (AID 1259365). The essentials:
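HCT-116 wild-type, overnight attachment; 2hr drug exposure, 37C; CellTiter-Glo luminescent ATP readout after 30min RT.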

Unmarked numbers belong to inactive results. Results filed as inconclusive are left out. Active and inactive are the calls of the source. Unless noted, calls come from the whole dose curve; as a rule, active = well fitted curve in the direction sought with a large enough effect in the repeat runs; inconclusive = weak or mixed curves; inactive = no such curve, though single readings can be large; an effect the other way counts as inactive or inconclusive.

Chain of Androgen receptor (Homo sapiens) (P10275 whole entry, looked up): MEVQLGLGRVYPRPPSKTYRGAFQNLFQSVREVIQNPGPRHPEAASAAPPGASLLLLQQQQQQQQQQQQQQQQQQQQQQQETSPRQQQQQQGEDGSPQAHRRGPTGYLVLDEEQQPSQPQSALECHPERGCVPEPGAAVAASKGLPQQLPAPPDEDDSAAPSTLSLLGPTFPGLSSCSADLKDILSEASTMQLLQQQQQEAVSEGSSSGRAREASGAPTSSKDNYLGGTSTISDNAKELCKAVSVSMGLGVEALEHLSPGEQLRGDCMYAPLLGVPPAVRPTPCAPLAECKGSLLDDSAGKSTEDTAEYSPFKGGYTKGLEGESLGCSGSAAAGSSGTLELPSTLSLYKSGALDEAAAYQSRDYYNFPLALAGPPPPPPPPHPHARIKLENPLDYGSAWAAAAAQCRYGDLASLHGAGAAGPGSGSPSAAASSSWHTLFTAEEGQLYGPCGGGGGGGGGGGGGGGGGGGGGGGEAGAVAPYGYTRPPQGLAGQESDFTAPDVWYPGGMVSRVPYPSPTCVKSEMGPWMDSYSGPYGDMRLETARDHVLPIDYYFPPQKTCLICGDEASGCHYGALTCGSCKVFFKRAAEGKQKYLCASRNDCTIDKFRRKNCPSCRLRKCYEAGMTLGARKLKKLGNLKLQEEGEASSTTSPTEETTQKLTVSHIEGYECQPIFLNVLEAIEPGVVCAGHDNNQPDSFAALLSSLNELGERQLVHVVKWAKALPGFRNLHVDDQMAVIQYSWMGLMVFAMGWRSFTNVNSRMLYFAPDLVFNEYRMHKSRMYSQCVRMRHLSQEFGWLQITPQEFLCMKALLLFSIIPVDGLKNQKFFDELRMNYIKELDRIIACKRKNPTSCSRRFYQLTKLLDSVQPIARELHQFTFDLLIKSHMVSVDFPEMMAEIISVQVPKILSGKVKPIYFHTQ
Chain of Estrogen receptor (Homo sapiens) (P03372 whole entry, looked up): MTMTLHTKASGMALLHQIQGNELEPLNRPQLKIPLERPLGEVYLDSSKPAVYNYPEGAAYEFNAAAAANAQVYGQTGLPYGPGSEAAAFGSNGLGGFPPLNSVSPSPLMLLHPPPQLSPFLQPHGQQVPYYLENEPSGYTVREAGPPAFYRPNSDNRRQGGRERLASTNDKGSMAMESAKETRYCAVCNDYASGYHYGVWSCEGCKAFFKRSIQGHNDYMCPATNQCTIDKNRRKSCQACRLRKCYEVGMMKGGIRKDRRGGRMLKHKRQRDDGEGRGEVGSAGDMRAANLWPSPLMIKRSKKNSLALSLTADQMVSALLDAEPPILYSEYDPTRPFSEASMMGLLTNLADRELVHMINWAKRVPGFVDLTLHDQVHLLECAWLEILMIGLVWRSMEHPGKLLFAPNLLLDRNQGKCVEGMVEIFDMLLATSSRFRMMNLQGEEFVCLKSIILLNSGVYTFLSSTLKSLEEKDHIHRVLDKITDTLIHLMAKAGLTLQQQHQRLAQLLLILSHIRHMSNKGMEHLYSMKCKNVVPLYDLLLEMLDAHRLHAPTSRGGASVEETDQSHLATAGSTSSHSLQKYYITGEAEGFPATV

`COc1cc(CCC(C)=O)ccc1O`: the compound was called inactive in assay [1], in assay [5], in assay [11], in assay [12] and in [15]. For the same compound, the Potency entry in assay [2], in assay [3], in assay [4], in assay [6], in [7] and in [8] was “inactive” in each case. Also, the Potency result in assay [9], in assay [10], in [13] and in assay [14] was “inactive” in each case.

Regarding `NC(=O)CCCCC1CCSS1` (stereo not given), the compound was called inactive in [1], in [5], in assay [11], in [12], in [17] and in [15]. The Potency result in assay [16], in assay [3], in [4], in assay [6], in [7] and in assay [8] was “inactive” throughout. For the same compound, the Potency entry in assay [9], in [18] and in assay [14] was “inactive” each time.

In the case of `COC[C@H](c1ccc(C(F)(F)F)cc1)N1CCN(C2(C)CCN(C(=O)c3c(C)ncnc3C)CC2)C[C@H]1C`, the call in [1], in assay [5], in [11], in assay [12], in [17] and in assay [20] was inactive. Further, in assay [15], the result was inactive. Besides, the Potency entry in [16], in assay [3], in [4], in assay [7], in assay [8] and in [9] was “inactive” in each case. Moreover, the Potency entry in assay [10] and in [19] was “inactive” each time.

For the compound `COc1cccc(Br)c1`, the call in [1], in assay [11], in [12], in [17], in assay [20] and in assay [15] was inactive. In addition, the Potency result in assay [16], in assay [4], in [6], in assay [7], in [8] and in [9] was “inactive” each time. The Potency entry in [13] and in [19] was “inactive” each time.

On to `CN1[C@@H]2CC[C@H]1CC(NC(=O)n1c(=O)[nH]c3ccccc31)C2` (stereo not given in full), for which the compound was classed as inactive in assay [1], in [5], in [11], in assay [12], in [17] and in [20]. Also, the compound was called inactive in [15]. For the same compound, the Potency entry in assay [2], in assay [3], in [4], in [6], in assay [7] and in assay [8] was “inactive” throughout. Moreover, the Potency entry in assay [9], in assay [10], in assay [13], in assay [18] and in assay [14] was “inactive” throughout.

Consider `CCCCCCCCCCCCCCCCCCOCC(O)CO` (stereo not given), for which the result in [1], in [5], in assay [11], in assay [12], in assay [20] and in assay [15] was inactive. Moreover, the Potency result in assay [16], in assay [4], in assay [6], in assay [7], in assay [8] and in assay [9] was “inactive” each time. Further, the Potency result in assay [18] and in [14] was “inactive” in each case.

`O=C(O)c1cccc(C(=O)O)n1`: the outcome in assay [1], in assay [5], in assay [11], in [12], in assay [17] and in assay [20] was inactive. Moreover, the result in [15] was inactive. The Potency result in assay [2], in assay [3], in assay [4], in assay [6], in [7] and in assay [8] was “inactive” each time. For the same compound, the Potency entry in assay [9], in assay [10], in assay [19] and in assay [14] was “inactive” each time.

`[O-][N+](=Nc1ccccc1)c1ccccc1`: the call in assay [1], in assay [5], in assay [11], in assay [12], in assay [17] and in assay [15] was inactive. For the same compound, the Potency result in [2], in assay [3], in [4], in assay [6], in assay [7] and in [8] was “inactive” each time. Moreover, the Potency entry in [9], in assay [10], in assay [18] and in assay [14] was “inactive” throughout. In assay [19], the Potency was 9.69 µM (active).

As to `COc1cc(C)cc(O)c1`, the result in assay [1], in [5], in assay [11], in assay [12], in assay [20] and in assay [15] was inactive. Also, the Potency result in assay [2], in [3], in assay [4], in assay [6], in [7] and in [8] was “inactive” each time. Moreover, the Potency result in assay [9], in assay [10] and in [19] was “inactive” throughout.

Turning to `C=CCn1c(=O)n([C@@H]2O[C@H](CO)[C@@H](O)[C@H]2O)c2nc(N)[nH]c(=O)c21`, the compound was classed as inactive in assay [1], in assay [5], in assay [11], in assay [12], in [17] and in [20]. The compound was called inactive in assay [15]. The Potency result in [2], in assay [3], in assay [4], in assay [6], in assay [7] and in [8] was “inactive” each time. The Potency result in [9], in assay [10], in assay [13], in [18] and in assay [14] was “inactive” each time.

Take `COCCOC(=O)CC#N`: the outcome in assay [1], in [11], in [12], in assay [17], in [20] and in [15] was inactive. Also, the Potency entry in assay [16], in assay [3], in [4], in [6], in assay [7] and in assay [8] was “inactive” each time. In addition, the Potency result in assay [9], in assay [10] and in [14] was “inactive” in each case.

In the case of `C=C(C)C(=O)NCCCN(C)C`, the compound was called inactive in assay [1], in assay [5], in assay [11], in assay [12], in assay [20] and in [15]. In addition, the Potency result in [16], in assay [3], in [6], in assay [7], in [9] and in [10] was “inactive” throughout. The Potency result in assay [19] and in assay [14] was “inactive” in each case.

With `CC(=O)NC(Cc1ccccc1)C(=O)O` (stereo not given), the outcome in assay [1], in assay [5], in [11], in assay [12], in assay [17] and in assay [20] was inactive. The compound was called inactive in assay [15]. Besides, the Potency result in assay [2], in [3], in assay [4], in assay [6], in [7] and in assay [8] was “inactive” throughout. Besides, the Potency result in [9], in assay [10], in assay [18], in [19] and in [14] was “inactive” throughout.

For the compound `CCN1CCN(c2cc3c(cc2F)c(=O)c(C(=O)O)cn3C2CC2)CC1`, the compound was classed as inactive in assay [1], in [5], in assay [11], in assay [12], in assay [20] and in assay [15]. Further, the Potency entry in assay [2], in [3], in assay [4], in assay [6], in assay [7] and in assay [8] was “inactive” each time. The Potency entry in assay [9], in assay [10], in assay [13], in [18] and in assay [14] was “inactive” each time.

Take `c1ccc(SCCSc2ccccc2)cc1`: the compound was called inactive in assay [1], in assay [5], in assay [11], in [12] and in assay [15]. Also, the Potency entry in [16], in assay [3], in [4], in [6], in assay [7] and in assay [8] was “inactive” in each case. In addition, the Potency result in assay [9], in [10] and in assay [14] was “inactive” in each case.

As for `CC(C)(O)Cc1ccccc1`, the compound was called inactive in assay [1], in assay [11], in assay [12], in [17], in [20] and in [15]. The Potency result in assay [16], in assay [3], in assay [4], in [7], in [8] and in assay [9] was “inactive” throughout. Moreover, the Potency result in [10] and in assay [19] was “inactive” in each case.
